# Shown are actives, neighbours in structure and some others; about 21% of the full set was active somewhere.
# Pf growth 48h = inhibits P. falciparum growth in the first generation, 48 h. P. falciparum luciferase growth in erythrocytes, 48 h. Potency, µM (series often up to 28.7 µM), actives largely listed as inhibitors. 5.9% of 310,000 active. AID 504832
#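 Luciferase-expressing P. falciparum in infected erythrocytes (2% hematocrit, 0.1% parasitemia final) in RPMI 1640/0.5% Albumax were exposed to compound for 48 hours at 37 C, 5% CO2; growth read as luminescence.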
# Shiga inhibitor = Shiga toxin inhibition. Vero cells, Shiga toxin protein synthesis inhibition reporter. 9.2% of 290,000 active. inhibition, % at 38.7 µM; in the data active means inhibition mostly above about 28%, no sharp cut-off; inactive means mostly below about 43%
# HCV inh = HCV inhibition; Huh7.5.1 HCVcc-Cre infection, luciferase reporter, 44 h; 3.4% of 340,000 active; Potency, µM (top dose mostly 41.8 µM), usual class: inhibitors; AID 651820
#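 Luciferase read-out (15 sec integration) after a 15 min room-temperature substrate step quantifies HCVcc-Cre infection. Cells, 1,000 per well, had compound added 4 h post-plating, then virus at ~0.5 moi, and were cultured 44 h.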
# AMA1-RON2 inh = disrupts binding of P. falciparum AMA1 to RON2. 0.2% of 360,000 active. Potency, µM (doses to about 58.2 µM), usual class: inhibitors. AlphaScreen AMA1-biotinylated RON2 peptide binding; further: nearly all actives have a fitted effect of over 45% in size
#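 AMA1 (3D7) with his tag at 25 nM final met compounds first, then biotinylated RON2 peptide at 25 nM; detection used donor plus acceptor beads, 10 µg/mL apiece, read by AlphaScreen after 30 min at room temperature.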
# CHX counter = counter-screen for Shiga toxin inhibitors: cycloheximide protein synthesis inhibition. cell reporter, cycloheximide protein synthesis inhibition counterscreen. max response, %. 12% of 300,000 active. AID 2314; in the data active means max response mostly above about 13%, no sharp cut-off; inactive means mostly below about 14%; further: read at 38.3 µM for the half of the compounds with a filed dose
# Pf growth 96h = P. falciparum growth inhibition at 96 hour, primary screen for plastid delayed-death inhibitors | P. falciparum luciferase reporter growth, 96 h | Potency, µM (top dose mostly 28.7 µM), usual class: inhibitors | 6.9% of 320,000 active
#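 96 h incubation, 37 C, 5% CO2, of luciferase-reporter P. falciparum-infected RBCs (2% hematocrit, 0.05% parasitemia final) with test compounds; endpoint luminescence.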
# A number is an active result; . = inactive; ? = inconclusive; / = no result given; [ ] = another dose, or the depositor's remark. Unless noted, the call rests on the fitted dose curve; in most records, active means well fitted curve in the direction sought with a large enough effect; inconclusive means small, poorly fitted or top-dose-only effect, or another doubt; inactive means no such curve, though single readings can be large; an effect the other way counts as inactive or inconclusive.
SMILES,Pf growth 48h,Shiga inhibitor,HCV inh,AMA1-RON2 inh,CHX counter,Pf growth 96h
CC1(C)Cc2cccc(Oc3ccc(S(=O)(=O)N4CCCCC4)cn3)c2O1,13µM,.,.,.,.,?
O=C(CCCn1c(SCC(=O)c2ccc(F)cc2)nc2ccccc2c1=O)NCc1ccccc1,/,.,.,.,.,10µM
Cc1cc(C(=O)N/N=C/c2c(C)[nH]c3ccccc23)n[nH]1,.,.,.,.,.,.
COC(=O)C1CCN(C(=O)CSc2nc3ccc(OC)cc3[nH]2)CC1,.,.,.,.,.,.
c1ccc(-c2ccc(-c3cnc4n3CCCCC4)cc2)cc1,?,.,?,?,22,/
Cc1ccc(NC(=O)c2cc(C(=O)c3cc(Cl)ccc3O)cn(-c3ccc(C)cc3)c2=O)cc1,0.329µM,.,?,.,.,0.185µM
COc1ccc(Cl)cc1NC(=O)CN(C)C(=O)c1ccc(N2CCCCC2)c([N+](=O)[O-])c1,13.1µM,/,?,.,/,?
CC(=O)N1CCN(S(=O)(=O)c2cccc(C(=O)Nc3nc4ccccc4[nH]3)c2)CC1,?,.,.,.,.,1.85µM
O=C1OCCN1C(=O)[C@H]1[C@H](c2ccc([N+](=O)[O-])cc2)C(c2ccc(F)cc2)=NN1c1ccccc1,/,.,?,.,.,/
C=CCN1C(=O)S/C(=C\c2ccc(N3CCOCC3)cc2C)C1=O,.,.,?,.,35.2,/
Cc1cc(=O)oc2cc(OCC(O)CN3CCN(c4ccc(F)cc4)CC3)ccc12 (stereo not drawn),.,.,.,.,.,/
O=C(NC1CCCCC1)c1cc(S(=O)(=O)N2CCCC2)ccc1Cl,.,.,?,.,.,.
CC1(NC(=O)NCCCCCCNC(=O)NC2(C)CCS(=O)(=O)C2)CCS(=O)(=O)C1 (stereo not drawn),.,.,.,.,.,.
COCCN(C(=O)c1ccc(OC2CCN(S(=O)(=O)N(C)C)CC2)cc1)C(C)C,.,.,.,.,11,?
Cc1ccc(NC(=O)c2ncn(CCCN3CCN(Cc4cccc5ccccc45)CC3)n2)cc1C,/,/,?,.,/,/
Oc1ccc(C[C@@H]2CNCCN2CC2CCCCC2)cc1,?,/,.,.,/,?
CC1CCCC(C)N1C(=O)COC(=O)CNC(=O)c1ccccc1 (stereo not drawn),.,/,.,.,/,?
O=c1c2cc(N3CCOCC3)ccc2[nH]c(=S)n1Cc1cccc(Cl)c1,.,.,?,.,.,?
Clc1ccc(C2=NOC(c3nnc(-c4ccccc4)o3)C2)cc1 (stereo not drawn),.,.,.[8.37 µM],.,.,.
COc1ccc2nc(C)cc(SCC(=O)N/N=C/c3cccc4ccccc34)c2c1,?,.,10µM,.,.,?
CCc1nc2ccccc2c(C(=O)OCC(=O)Nc2cccc(S(=O)(=O)N3CCOCC3)c2)c1C,?,.,11µM,.,.,?
O=C(NCC1CC1)NC(=O)c1ccccc1F,/,/,/,.,/,/
CCN(C(=O)CSc1n[nH]c(N)n1)C1CCCCC1,/,/,.,.,/,/
COc1ccc(N2CCN(c3nc4c(c(=O)n(C)c(=O)n4C)n3Cc3ccccc3)CC2)cc1,?,.,11µM,.,.,/
COC(=O)CNC(=O)c1ccc(F)cc1,.,.,.,.,.,.
SMILES,Pf growth 48h,Shiga inhibitor,HCV inh,AMA1-RON2 inh,CHX counter,Pf growth 96h
COc1ccc(-c2cc(C(=O)NC3CCCC3)no2)cc1OC,.,26,.,.,24,?
CCN(CC)c1ccc(C(=O)n2cnc3ccccc32)cc1,.,.,?,.,25,.
NC(=O)c1cccc(C(N)=O)n1,.,.,.,.,.,8.3µM
COc1cc(OC)cc(-c2nc3ccccc3c(=O)n2OC(=O)c2ccc(Br)cc2)c1,.,.,.,.,.,.
O=c1c2ccccc2nc(SCc2nnc(-c3ccccc3Br)o2)n1Cc1ccco1,?,.,13µM,.,17,/
C=CCc1ccccc1OCC(O)CNC1CCCC1 (stereo not drawn),?,.,.,.,.,?
COc1ccc(C2=NOC(C(=O)N3CCN(c4ccccc4OC)CC3)C2)cc1 (stereo not drawn),/,.,.,.,.,?
COc1cc(/C=N/n2cnnc2)ccc1OCc1ccc(C)cc1,.,.,.,.,.,/
O=C1NNC(=O)C1c1ccccc1,.[0.00184 µM],.,.,.,.,.
CCCCN(C(=O)COC(=O)COc1c(C)cc(C)cc1C)c1c(N)n(CCC)c(=O)[nH]c1=O,.,/,.,.,/,.
CCn1ncc(/C=N\NC(=O)c2csc3ccccc23)c1C,.,53,?,.,.,.
CC1=NN(c2ccccc2)C(=O)C1N=Nc1ccc(N)cc1 (stereo not drawn),.,80,?,?,55,?
Cc1cc(S(=O)(=O)N2CCCOC2CNC(=O)C(=O)NCc2cccs2)ccc1F (stereo not drawn),.,.,.,.,.,?
O=C(c1cc2c(=O)n3ccccc3nc2s1)N1CCN(Cc2ccc3c(c2)OCO3)CC1,.,.,.,.,.,6.6µM
O=C1NCCCN1C1OC(CO)C(O)C1O (stereo not drawn),/,/,/,.,/,/
Cc1cc(C(=O)CSc2nnnn2-c2ccccc2)c(C)n1CC1CCCO1 (stereo not drawn),.,49,.,.,58,.
CC(=O)NC(Nc1c(C)n(C)n(-c2ccccc2)c1=O)C(Cl)(Cl)Cl (stereo not drawn),.,.,.,.,.,?
COCCn1nnnc1C(C(C)C)N1CCOCC1 (stereo not drawn),.,.,.,.,.,8.3µM
Cc1[nH]c2ccccc2c1/C=N/NC(=O)c1cc(-c2cccs2)[nH]n1,.,.,11µM,.,.,?
COc1ccc(CCC(=O)Nc2cc(S(=O)(=O)N3CCCCC3)ccc2N(C)C)cc1,10µM,/,.,.,/,?
Cn1cnnc1SCCCN1C(=O)c2cccc3cccc(c23)C1=O,?,.,.,.,.,.
Cc1ccc(-c2cc(C(=O)N/N=C/c3c(C)nn(-c4ccccc4)c3C)n[nH]2)s1,?,.,8.9µM,.,.,.
COc1cccc(CN2CCNC(=O)C2CC(=O)N(C)CCC2CCOCC2)c1OC (stereo not drawn),.,.,/,.,.,.
O=C(Nc1scc(-c2ccc(Br)cc2)c1C(=O)O)c1ccccc1F,/,/,.,.,/,/
Cc1cc(NC(=O)CSc2ncccc2C(=O)O)no1,.,.,.,.,.,?
SMILES,Pf growth 48h,Shiga inhibitor,HCV inh,AMA1-RON2 inh,CHX counter,Pf growth 96h
CCn1ncc(/C=N\NC(=O)Cc2ccc([N+](=O)[O-])cc2)c1C,.,.,.,.,.,.
CCc1ccc(/C=C/c2c[nH]c3ccccc23)[n+](CC)c1,0.21µM,.,?,.,.,0.074µM
COc1ccc(Br)cc1CN1CCC(N2CCCC2)CC1,9.3µM,.,?,?,.,?
CC(C)(C)C1CCC(=NNC(=O)c2ccco2)CC1 (stereo not drawn),.,174.7,.,.,70.5,?
CC(C)[C@H](NC(=O)[C@@H]1Cc2c([nH]c3ccccc23)C2c3ccccc3C(=O)N21)C(=O)N1CCC[C@@H]1C(=O)O (stereo partly drawn),.,.,.,.,.,15µM
O=C(COc1ccccc1Cl)NC(=S)N1CCc2ccccc21,.,.,.,.,50,?
Cc1cccc(-c2nsc(SCC(=O)N3CCCC3)n2)c1,.,117,?,.,36,.
CCCC(=O)NC(=S)Nc1ccc(N2CCOCC2)c(Cl)c1,?,43.6,.,.,19.0,11.7µM

# High-throughput results: PubChem, National Center for Advancing Translational Sciences (NCATS)
